In PubChem BioAssay (NCI):
Compounds without any hit were thinned out: in the full panel of roughly 79,000, 15% have a hit. Cut-off read from the data, not from the text of the source: active = growth inhibition above about 70%; inactive = the rest.

Key:
[1] = NCI Yeast Anticancer Drug Screen. Data for the rad50 strain (AID 155);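 note: 0% = growth of vehicle-only cultures of the same strain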; settings: S. cerevisiae rad50 strain growth inhibition; at 50.0 µM; active compounds read high
Summary of the method: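 Relative growth inhibition (compound vs vehicle) was measured in yeast with a defined repair-gene alteration.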

[2] = NCI Yeast Anticancer Drug Screen. Data for the mec2-1 strain (AID 157); settings: S. cerevisiae mec2-1 strain, at 50.0 µM, active compounds read high
Summary of the method: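 Each compound was tested on mec2-1 yeast, a strain altered in DNA damage repair or cell cycle control. Growth inhibition is reported relative to vehicle.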

[3] = NCI Yeast Anticancer Drug Screen. Data for the sgs1 mgt1 strain (AID 161);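 note: 0% = growth of cultures given vehicle only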; settings: S. cerevisiae sgs1 mgt1 strain, at 50.0 µM, active compounds read high
Summary of the method: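 Test agents were incubated with a DNA-repair-mutant yeast strain. Growth was then read and compared against vehicle-treated controls.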

[4] = NCI Yeast Anticancer Drug Screen. Data for the cln2 rad14 strain (AID 165);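 note: 0% = growth equal to vehicle treated cultures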; settings: S. cerevisiae cln2 rad14 strain, at 50.0 µM, active compounds read high
Summary of the method: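 Test compounds were added to cln2 rad14 yeast cultures; inhibition of growth was then determined by comparison with vehicle treatment.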

[5] = NCI Yeast Anticancer Drug Screen. Data for the bub3 strain (AID 167); settings: S. cerevisiae bub3 mutant strain, at 50.0 µM, active compounds read high
Summary of the method: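 Screening used yeast with an engineered genetic alteration affecting cell cycle control. Compound-exposed cultures were compared with vehicle cultures, and reduced growth was taken as inhibition.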

[6] = NCI Yeast Anticancer Drug Screen. Data for the mlh1 rad18 strain (AID 175); settings: S. cerevisiae mlh1 rad18 strain growth inhibition; at 50.0 µM; active compounds read high
Summary of the method: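 Inhibition values reflect reduced growth of mutant yeast versus vehicle-treated controls following compound exposure; the mutations affect DNA damage repair.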

Measured: growth inhibition

COC(=O)c1cc(=O)n(C)c2ccc(OC)cc12
inactive: [1] 21.1% | [2] 10.8% | [3] -5.3% | [4] 9.75% | [5] 13.6% | [6] 20.7%

C[C@]12CC[C@@H]3c4ccc(OS(=O)(=O)O)cc4CC[C@H]3[C@@H]1CCC2=O
inactive: [1] 22.2% | [2] -0.4% | [3] 12.2% | [4] 18.4% | [5] 23.6% | [6] 3.15%

COc1cc2ccccc2oc1=O
inactive: [1] 21.3% | [2] 8.85% | [3] 3.8% | [4] 15.2% | [5] 5.2% | [6] 21.6%

CCc1nc(N)nc(N)c1-c1ccc2nnn(O)c2c1
inactive: [1] -11.8% | [2] -7.45% | [3] -4.8% | [4] -40% | [5] 0% | [6] -3.1%

CC1=C(/C=C/C(O)CC(O)(C(F)(F)F)C(F)(F)F)C(C)(C)CCC1 (stereo unspecified)
inactive: [1] 38% | [2] 20.8% | [3] 18.9% | [4] 43.2% | [5] 17% | [6] 63.1%

CCN(CC)CCCNc1[nH]ncc2c(C)c3nc4ccccc4c3cc12
inactive: [1] 14.1% | [2] -10.2% | [3] 14.7% | [4] 10.1% | [5] 9.4% | [6] -4.05%

CCOCCOC(=O)C(C)OC(=O)/C(=C/C(=O)O)CCOCC (stereo unspecified)
inactive: [1] -1% | [2] -18.4% | [3] -9.75% | [4] -0.2% | [5] -1.6% | [6] 8.85%

CCCCCCCCNC=O
inactive: [1] 26.1% | [2] 11.1% | [3] 9.45% | [4] 1.1% | [5] 13.1% | [6] 20.8%

Cc1cc(=O)c2cccc(-c3ccccc3)c2[nH]1
inactive: [1] 19.5% | [2] 1.25% | [3] 1.15% | [4] -30.9% | [5] -12.9% | [6] 22.2%

CCOC(=O)C(C)(C(=O)OCC)n1cnc2c1c(=O)n(C)c(=O)n2C
inactive: [1] 8.05% | [2] -7.6% | [3] -12.6% | [4] 9.8% | [5] 10.8% | [6] 4.8%

CC(=O)NC(c1ccc(F)cc1)(c1ccc(F)cc1)C(F)(F)F
inactive: [1] 40.4% | [2] 11.1% | [3] 42.2% | [4] 35.6% | [5] 43% | [6] 40.9%

CC(C(=O)O)/C(=C\c1ccc2c(c1)OCO2)C(=O)O (stereo unspecified)
inactive: [1] 8.15% | [2] 11.3% | [3] -12.9% | [4] -7.7% | [5] 12.9% | [6] 16.8%

COC1=CC(=O)C(C(C)=O)=C(C2(C)C(=O)CCCC2=O)C1=O
inactive: [1] -12.3% | [2] 0.5% | [3] -0.6% | [4] 6.25% | [5] 5.15% | [6] 7.25%

CC(C)(C)c1ccc(-n2c3nc(=O)n(-c4ccccc4CO)c(=O)c-3cc3ccccc32)cc1
inactive: [1] -9.75% | [2] -12.8% | [3] -9.5% | [4] -11.6% | [5] -0.95% | [6] 4.95%

CSCCC(NC(=O)c1c(Cl)ccc(Cl)c1Cl)C(=O)O (stereo unspecified)
inactive: [1] -8.45% | [2] -0.75% | [3] 18.6% | [4] -18.6% | [5] 0.6% | [6] -16.4%

NC(C(=O)O)c1ccc(F)cc1 (stereo unspecified)
inactive: [1] -9.1% | [2] -1.4% | [3] 28.7% | [4] -10% | [5] 2.4% | [6] 37.5%

COc1cc(/C=N/NC(N)=O)cc(OC)c1O
inactive: [1] -0.6% | [2] -11.8% | [3] -34.4% | [4] -14.6% | [5] 33.3% | [6] -4.75%

CCCCS(=N)(=O)CC[C@H](N)C(=O)O (stereo partly specified)
inactive: [1] 2.3% | [2] -22.6% | [3] -25.1% | [4] -1.4% | [5] -47% | [6] -9.85%

CN(C)C(=S)/N=c1\ssc(=S)n1C1CCCCC1
inactive: [1] -22.1% | [2] 2.55% | [3] 6.45% | [4] -49.6% | [5] 25.7% | [6] -11.5%

OCC1OC(n2cnc3[nH]cnc(=S)c32)C(O)C1O (stereo unspecified)
inactive: [1] 4.3% | [2] 14.2% | [3] 0.35% | [4] 1.05% | [5] -6.35% | [6] 14.7%

C=C1c2nc3ccccc3n2C=C(c2ccc(Cl)cc2)N1c1ccccc1
inactive: [1] -4.65% | [2] 23.4% | [3] -10.7% | [4] 9.7% | [5] -1.6% | [6] 33.5%

CCOC(=O)C(Cc1cn(S(=O)(=O)c2ccc(C)cc2)cn1)P(=O)(OCC)OCC (stereo unspecified)
inactive: [1] -34.5% | [2] -4.45% | [3] -13.4% | [4] 14.2% | [5] -16.7% | [6] -14.3%

COc1ccc(CN2C(=O)C(=O)N(C)C2=O)c2ccccc12
inactive: [1] 36.9% | [2] 4.65% | [3] 13.8% | [4] 18.1% | [5] 18.5% | [6] 23.6%

N#Cc1cnc(=S)n(-c2cc(C(F)(F)F)cc(C(F)(F)F)c2)c1N
inactive: [1] 5.7% | [2] -10.9% | [3] 15.9% | [4] 11.7% | [5] 8.85% | [6] 11.5%

Cc1ncc([N+](=O)[O-])n1CCNC(=O)CCCCn1ccnc1[N+](=O)[O-]
inactive: [1] 5% | [2] -3.75% | [3] -8.6% | [4] 15.1% | [5] 7.15% | [6] -45%

CC(C)Oc1c(NCCO)c2cc(Cl)ccc2oc1=O
inactive: [1] -3.5% | [2] 10.9% | [3] 20.5% | [4] -66.2% | [5] -1.1% | [6] -12.1%

CC(O)CCC(O)CCCO (stereo unspecified)
inactive: [1] 7.8% | [2] -10.7% | [3] 8.4% | [4] -17.1% | [5] 4.65% | [6] -11.7%

O=C1CCCCC1COCC1CCCCC1=O (stereo unspecified)
inactive: [1] -4.8% | [2] 2.65% | [3] -2.15% | [4] -17.6% | [5] 5.25% | [6] -21.4%

O=C(NC(Cc1ccccc1)C(=O)O)Oc1ccc2ccccc2c1 (stereo unspecified)
inactive: [1] 2.9% | [2] 8.25% | [3] 6.1% | [4] -0.95% | [5] -4.8% | [6] -5.2%

CCCCCc1c(C)nc(N)[nH]c1=O
inactive: [1] -3.95% | [2] 0.7% | [3] 1.2% | [4] -40% | [5] -15.4% | [6] -5.45%

CN/N=C(\C)CC(=O)Nc1cccc(Cl)c1C
inactive: [1] -13.7% | [2] -17.6% | [3] -1.15% | [4] 17.2% | [5] -15% | [6] 1.9%

OCC1OC(O)C(N=Cc2ccc3c(c2)OCO3)C(O)C1O (stereo unspecified)
inactive: [1] 13.7% | [2] -14.6% | [3] -14.2% | [4] 1.45% | [5] -20.6% | [6] -19.9%

CCc1n[nH]c(=O)n1/N=C/c1c(O)ccc2ccccc12
inactive: [1] 0.45% | [2] 10.8% | [3] 1.05% | [4] 9.05% | [5] 6% | [6] 18.9%

CCOC(=O)C(CC1OCCO1)C1=NC(C)(C)CC(C)O1 (stereo unspecified)
inactive: [1] -18.4% | [2] 1.2% | [3] -11.4% | [4] -0.05% | [5] -7% | [6] 3.85%

CCOC(=O)C(NC(=O)NC(C(=O)OCC)C(=O)OCC)C(=O)OCC
inactive: [1] -16.7% | [2] -20.6% | [3] -6.55% | [4] -4.05% | [5] -7.7% | [6] -17.6%

CC(=Nc1ccc(C)cc1N)c1c(O)cc(C)oc1=O
inactive: [1] -8.75% | [2] -7.5% | [3] -11.4% | [4] -32.6% | [5] 1.3% | [6] -5.85%

CC(NC(=O)OC(C)(C)C)C(=O)C(N)=O (stereo unspecified)
inactive: [1] -16.2% | [2] 2.7% | [3] -27.9% | [4] 19.1% | [5] 8.25% | [6] -11.5%

CCN1c2ccccc2CC(CCN(C(C)C)C(C)C)(C(N)=O)c2ccccc21 (stereo unspecified)
inactive: [1] 40.9% | [2] 4.9% | [3] 24.8% | [4] 21.3% | [5] -3.1% | [6] -0.9%

C=CC1CC[N-]CC1.[Cl][Cu][Cl]
inactive: [1] 6.4% | [2] -1.9% | [3] 2.75% | [4] -7.6% | [5] -14.6% | [6] 6.35%

O=CSC(=Nc1ccc(Cl)cc1)NC(=O)COc1ccc(Cl)cc1
inactive: [1] 5.05% | [2] -21.4% | [3] 58.9% | [4] -22.4% | [5] 33.3% | [6] 12.3%

[Cl][Mn][Cl]
inactive: [1] 10.2% | [2] 6.4% | [3] 17.4% | [4] -7.15% | [5] -4.75% | [6] -0.15%
